The list is not random: actives were taken first. Their share in the collection is about 10%.
hNpr1 antagonist: antagonists of human natriuretic peptide receptor Npr1. HEK293 hNpr1 GloSensor cGMP, ANP-stimulated luminescence. hit rate 1.6% among 76,000. AID 1347048. Potency, µM (titrated, usually from 46.3 µM), usual class: inhibitors. P16066; calls by dose curve; further: nearly all actives have a fitted effect of over 60% in size
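Compound pre-incubated 30 min at room temperature on GloSensor-loaded HEK293 cells stably carrying hNpr1 and the pGS-40F cGMP biosensor. Stimulation uses hNppA at 0.1 nM final; luminescence is taken at baseline and 20 min post-agonist.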
Luciferase inh: Photinus pyralis luciferase inhibition; P08659; purified P. pyralis luciferase, luminescence, biochemical; AID 1347043; Potency, µM (top dose mostly 115 µM), most hits filed as inhibitors; hit rate 2.5% among 76,000; further: nearly all actives have a fitted effect of over 65% in size
Target sequence (P08659 whole entry, looked up): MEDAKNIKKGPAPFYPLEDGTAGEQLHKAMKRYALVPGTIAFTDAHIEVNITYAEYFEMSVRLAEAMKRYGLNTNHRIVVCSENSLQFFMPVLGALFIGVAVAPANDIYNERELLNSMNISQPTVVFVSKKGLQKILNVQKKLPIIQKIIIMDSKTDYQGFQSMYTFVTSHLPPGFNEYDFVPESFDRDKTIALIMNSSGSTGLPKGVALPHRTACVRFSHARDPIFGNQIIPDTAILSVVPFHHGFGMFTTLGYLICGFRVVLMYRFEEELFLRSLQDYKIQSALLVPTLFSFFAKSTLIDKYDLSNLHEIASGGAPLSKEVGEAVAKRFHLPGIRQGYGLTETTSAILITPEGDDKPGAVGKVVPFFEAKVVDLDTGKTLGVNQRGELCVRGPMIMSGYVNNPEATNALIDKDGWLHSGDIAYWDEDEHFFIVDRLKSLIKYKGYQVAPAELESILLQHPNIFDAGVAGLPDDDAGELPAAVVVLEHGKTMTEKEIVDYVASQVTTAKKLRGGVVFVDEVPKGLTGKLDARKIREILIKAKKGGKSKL
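Purified P. pyralis luciferase (10nM final) in 50mM Tris acetate pH 7.5, 10mM Mg acetate, 0.01% Tween-20, 0.05% BSA with 10uM D-luciferin and 10uM ATP. Compounds titrated qHTS. Luminescence imaged on CCD.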
NIH3T3 tox: cytotoxic compounds in NIH 3T3 cells; NIH 3T3 viability, CellTiter-Glo ATP luminescence, 48-72 h; Potency, µM (series often up to 96.7 µM), actives largely listed as inhibitors; AID 1345082; hit rate 4.3% among 94,000; further: nearly all actives have a fitted effect of over 55% in size
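First NIH 3T3 cells are plated at 400 cells/well; next compound is pinned in; then plates incubate 48 or 72 hr at 37 °C; finally CellTiter-Glo is added and luminescence read after 10 min.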
GPT2 inh: inhibitors of human GPT2 alanine aminotransferase | AID 1671188 | Recombinant GPT2, coupled pyruvate oxidase/HRP Amplex Red fluorescence | Potency, µM (top dose mostly 57.7 µM), hits mostly inhibitors | hit rate 0.25% among 100,000 | Q8TD30; further: nearly all actives have a fitted effect of over 60% in size
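Fluorescence read-out: pyruvate from GPT2 turnover coupled to pyruvate oxidase, HRP and Amplex Red (0.2mM ThPP, 0.2U/mL PO and HRP, 50uM Amplex final). Substrates 250uM a-KG, 2mM L-alanine; enzyme 10ng/uL; 30 min RT.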
HEK cytotox: HEK 293 cell cytotoxicity; hit rate 6.6% among 94,000; HEK 293 viability, ATP luminescence (CellTiter-Glo), 48-72 h; Potency, µM (highest dose often 115 µM), usual class: inhibitors; further: nearly all actives have a fitted effect of over 60% in size
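Cytotoxicity was scored by loss of ATP-coupled luminescence (CellTiter-Glo) in HEK 293 cells. Compound treatment ran 48 or 72 hr at 37 degree Celsius, 5% CO2, 95% humidity.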
Of the large screens only hits and unclear results are named; the others gave an inactive call; ! = not active in a repeat. Unless noted, the call rests on the fitted dose curve; in most records, active means well fitted curve in the direction sought with a large enough effect; inconclusive means small, poorly fitted or top-dose-only effect, or another doubt; inactive means no such curve, though single readings can be large; an effect the other way counts as inactive or inconclusive.

CCn1ccc(C(=O)N2C[C@@H](Oc3ccccc3)C[C@H]2C(=O)N2CCOCC2)n1	none
COc1ccccc1Nc1ncc2c(n1)CN([S+](=O)([O-])c1ccccc1)CCN2	NIH3T3 tox inconclusive, HEK cytotox 100µM
Cn1cccc1CN1CCC(Oc2ccccc2-c2nc(-c3ccncc3)no2)C1 (centres undefined)	NIH3T3 tox 39.8µM, HEK cytotox inconclusive (no result: hNpr1 antagonist, Luciferase inh)
Clc1ccc(-c2noc([C@@H]3Cc4nc[nH]c4CN3CC3CCCCC3)n2)cc1	NIH3T3 tox 28µM, HEK cytotox 50µM
COc1ccc(-c2nn(-c3ccccc3)cc2CN2CCCC(C)(O)C2)c(F)c1 (centres undefined)	NIH3T3 tox inconclusive, HEK cytotox 89µM
CCCCCC(=O)N1C[C@@H](C(=O)OCC)[C@@H]2Oc3c(C)cccc3[C@@H]21	NIH3T3 tox inconclusive (no result: hNpr1 antagonist, Luciferase inh, GPT2 inh)
COc1ccc2[nH]c3c(c2c1)CCNC31CCN(C(=O)c2ccc(C)nc2)CC1	HEK cytotox 79.4µM
Cc1ccc(-c2nnc3ccc(NC4CCCCC4)nn23)nc1	NIH3T3 tox inconclusive, HEK cytotox 70.8µM
COc1ccc(OC)c(CNC(=O)C2CCc3sc(C(=O)N4CCCC4)cc3C2)c1 (centres undefined)	NIH3T3 tox inconclusive, GPT2 inh inconclusive, HEK cytotox inconclusive
O=C(c1ccccc1F)N1CCC2(CC1)CC(=O)N(c1ccccc1)c1ccccc1O2	NIH3T3 tox inconclusive, HEK cytotox 79.4µM
O=C(NCCc1ccc(Cl)cc1)c1cc(Br)cn2ccnc12	none
O=C(CC1CCN(C(=O)C2CCC2)C1)NC1CC1 (centres undefined)	none
O=C(Cn1nc2c(cc1=O)CCCCC2)Nc1ccncc1	none
CCc1cccc2c(C(CC(=O)N3CCCCC3)c3cccc(C)c3)c[nH]c12 (centres undefined)	HEK cytotox inconclusive
COc1ccc(-c2nnc([C@H]3CCN(Cc4cccc(C#N)c4)C3)o2)cc1	NIH3T3 tox inconclusive, GPT2 inh inconclusive, HEK cytotox inconclusive
COCCN(CCOC)C(=O)C(C)[C@@H]1CC[C@@]2(C)CC[C@H](NC(C)=O)[C@@H](C)[C@@H]2[C@H]1O (some centres undefined)	none
Cn1ncc2c(C(=O)NCc3ccc(Cl)cc3)cc(-c3ccc(C(F)(F)F)cc3)nc21	HEK cytotox inconclusive (no result: hNpr1 antagonist, Luciferase inh, GPT2 inh)
COCCN1CCOc2nc(-c3ccc(F)c(Cl)c3)ncc2C1=O	hNpr1 antagonist inconclusive, Luciferase inh inconclusive, NIH3T3 tox inconclusive, HEK cytotox inconclusive
O=C(c1ccc(C(F)(F)F)cc1)N1CCC2(CC1)C(=NC1CCCCC1)NC(=O)N2c1cc(F)cc(F)c1	NIH3T3 tox inconclusive, GPT2 inh inconclusive (no result: hNpr1 antagonist, Luciferase inh)
CCOC(=O)c1oc2ccc(S(=O)(=O)N3CC4CN(C)CC(C3)O4)cc2c1C	NIH3T3 tox inconclusive (no result: hNpr1 antagonist, Luciferase inh)
O=c1[nH]c(C2CCCN(Cc3cccc(-c4cccs4)c3)C2)nc2ccc(F)cc12 (centres undefined)	hNpr1 antagonist inconclusive, NIH3T3 tox 32µM, HEK cytotox 32µM
O=C(c1ccc2ncccc2c1)N1CC(CO)C2(CCNCC2)C1 (centres undefined)	none
CCN1c2cc(C(=O)N3CCN(c4ccc(F)cc4)CC3)ccc2C(=O)N2CCCCC21 (centres undefined)	HEK cytotox 44.7µM
CCCCc1ncc(CN(C)CC2CCCN(CCc3ccc(F)cc3)C2)[nH]1 (centres undefined)	NIH3T3 tox inconclusive, GPT2 inh inconclusive, HEK cytotox 40µM
CN(C)c1ccc(-c2noc([C@@H]3CCCN3Cc3ccc(CO)o3)n2)cn1	Luciferase inh inconclusive
CNC(=O)c1ccc(Cl)c(NC(=O)N[C@H]2CN(C(C)C)C[C@@H]2OC)c1	none
COC(=O)C1=C(C)N=C2SC=C(CC(=O)N3CCCC3)N2C1c1ccc(C)cc1C (centres undefined)	hNpr1 antagonist inconclusive, NIH3T3 tox 25.1µM, GPT2 inh inconclusive, HEK cytotox inconclusive
CCOCCNC(=O)C1CCCCN1Cc1ccc(-c2cccs2)cc1 (centres undefined)	NIH3T3 tox 40µM, HEK cytotox inconclusive (no result: hNpr1 antagonist, Luciferase inh)
CC(NC(=O)CCc1conc1-c1ccccc1)c1ccc(F)cc1 (centres undefined)	Luciferase inh 17.8µM, HEK cytotox inconclusive
CC(C)c1cccc(NC(=O)c2ccc(CN3C(=O)NC4(CCOCC4)C3=O)cc2)c1	hNpr1 antagonist 11.2µM, Luciferase inh 39.8µM, HEK cytotox inconclusive
CCOc1cccc(-c2nc(C(=O)NCc3ccccc3)cs2)c1	hNpr1 antagonist inconclusive, NIH3T3 tox inconclusive, HEK cytotox inconclusive
COc1ccc(CN2CCc3nc(C(=O)Nc4ccccc4)oc3CC2)cc1	hNpr1 antagonist 25.1µM, Luciferase inh 20µM, NIH3T3 tox inconclusive, HEK cytotox inconclusive
COc1ccc(-c2ccnc(N[C@H]3CO[C@H]4[C@@H]3OC[C@@H]4NC(=O)c3ccc4c(c3)OCO4)n2)cc1	hNpr1 antagonist inconclusive, NIH3T3 tox inconclusive, HEK cytotox 31.6µM
Cc1noc2c(-c3cccnc3N(C)C)cc(-c3ccccc3)nc12	NIH3T3 tox inconclusive, HEK cytotox inconclusive
O=[S+]([O-])(Nc1nncs1)c1ccc2c(c1)OCCN(Cc1cncc(F)c1)C2	NIH3T3 tox 28.2µM
COc1cccc(-c2cc3c(=O)n(CCNC(=O)c4c(F)cccc4F)ccn3n2)c1	Luciferase inh 7.9µM
O=C(NCc1ccccc1)C1CCN(C(=O)c2ncn3c2COC(c2ccc(Cl)cc2)C3)CC1 (centres undefined)	Luciferase inh inconclusive
O=C(c1ccc2c(c1)OCO2)N1CCc2nc(C3CC3)nc(-c3ccc(Cl)cc3)c2CC1	NIH3T3 tox inconclusive, HEK cytotox 28.2µM
O=C1c2c(O)ccc(O)c2C(=O)c2c(NCCNCCO)ccc(NCCNCCO)c21	GPT2 inh 10µM! (no result: hNpr1 antagonist, Luciferase inh, NIH3T3 tox, HEK cytotox)
COCCNC(=O)C1(C)CN(Cc2ccccc2)Cc2ccc(NCC(C)C)nc21 (centres undefined)	NIH3T3 tox 22µM, HEK cytotox 40µM
COc1ccc2[nH]c(=O)c(CN(Cc3cnn(C)c3)C3CC3)cc2c1	none
COc1cccc(CNC(=O)c2nc3cccnc3n(Cc3ccccc3)c2=O)c1	NIH3T3 tox inconclusive, HEK cytotox inconclusive (no result: hNpr1 antagonist, Luciferase inh)
CC(C)CN1C(=O)CO[C@H](c2ccc(NC(=O)c3ccc(C(F)(F)F)cc3)cc2)[C@H]1CO	hNpr1 antagonist 12.6µM, Luciferase inh 44.7µM, NIH3T3 tox inconclusive, HEK cytotox inconclusive
Fc1ccc(Nc2cc3c(cn2)CN(Cc2ccncc2)CCN3)cc1Cl	hNpr1 antagonist 17.8µM, Luciferase inh inconclusive, NIH3T3 tox 20µM, HEK cytotox 31.6µM
COCCN1Cc2ccc(NCC(C)C)nc2C(C)(C(=O)Nc2ccc(OC)cc2)C1 (centres undefined)	Luciferase inh inconclusive, NIH3T3 tox 45µM, HEK cytotox inconclusive
C#CCN(C)C[C@@H]1C=C(C)[C@H](Cc2nnc(-c3ccccc3F)o2)C[C@H]1C(C)C	hNpr1 antagonist inconclusive, NIH3T3 tox 79.4µM, HEK cytotox 79.4µM
O=C(Cc1cccc(Cl)c1)NC1CCN(c2ccnc3ccnn23)C1 (centres undefined)	NIH3T3 tox inconclusive, HEK cytotox inconclusive (no result: hNpr1 antagonist, Luciferase inh)
CC(C)C[C@@H]1N[C@H](C(=O)NC(C)C)Cc2cn(Cc3ccccn3)c3cccc1c23	NIH3T3 tox 44.7µM, GPT2 inh inconclusive, HEK cytotox 28.2µM
